# Measurements published in PubChem BioAssay AID1309 (The Scripps Research Institute Molecular Screening Center, 2008).
# Screen size: about 1,200 compounds; about 130 (11%) were called active. Cut-off read from the data, not from the text of the source: active = activation above about 120%; inactive = the rest. Not all results are given here.
# Experiment: activation of NF-kB-driven transcription – cell-based, counter-screen for STAT3 activator project (AID 1309);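 note: reporter induced by TNF-alpha stimulation; 100% = median of stimulated DMSO wells and 0% = no signal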
# Conditions: human cells, NF-kappaB reporter activation; at 5.7 µM; hits give high values
row,Structure (SMILES),activation (% of control)
1,COc1ccc(/C=N/Nc2ncnc3sc4c(c23)CCCC4)cc1O,110% (inactive)
2,O=C(Cc1c[nH]c2ccccc12)OCCOC(=O)Cc1c[nH]c2ccccc12,99.2% (inactive)
3,Oc1c(C=Nc2cccc3nsnc23)ccc2ccccc12,96.6% (inactive)
4,COc1ccccc1N1CCN(C(=O)c2cc3c(-c4ccc(Cl)cc4)nn(C)c3s2)CC1,101% (inactive)
5,COc1cccc(NC(=S)C(C#N)=C2N(C)c3ccccc3N2C)c1,94.8% (inactive)
6,Cc1ccc(-c2cc(C(=O)Nc3nn[nH]n3)c3ccccc3n2)c(C)c1,99.3% (inactive)
7,Cc1ccc(/C=N/NC(=O)COc2ccccc2-c2ccccc2)cc1,155% (active)
8,Cn1nc(-c2ccc(Cl)cc2)c2cc(C(=O)NCc3ccco3)sc21,104% (inactive)
9,COc1ccccc1-c1nnc(SCC(=O)N2CC(C)CC(C)C2)o1 (configuration not stated),101% (inactive)
10,CCOC(=O)N1CCN(CC(=O)Nc2cc(C)nn2-c2nc3ccccc3s2)CC1,106% (inactive)
11,NC(=O)CSc1c[nH]c2ccccc12,102% (inactive)
12,CCOc1ccc(C2c3[nH]c4ccccc4c3CCN2Cc2cn(CC)nc2C)cc1 (configuration not stated),111% (inactive)
13,CCCS(=O)(=O)Nc1c(C(=O)O)[nH]c2ccccc12,103% (inactive)
14,CN1C(=O)/C(=C\c2cc(Br)cs2)c2ccccc21,120% (inactive)
15,CCn1c(SCC(=O)N/N=C/C=C/c2ccccc2[N+](=O)[O-])nnc1-c1ccccc1,101% (inactive)
16,COc1ccc(C)cc1NC(=O)c1[nH]c(C)c(C(C)=O)c1C,99.2% (inactive)
17,Cc1ccc(N=Nc2c(C)[nH]n(-c3ccccc3)c2=O)cc1,106% (inactive)
18,O=C(NCc1ccco1)c1cccn2c(=O)c3c4c(sc3nc12)CCCC4,106% (inactive)
19,CC(=O)Nc1ccc(NC(=O)COc2ccccc2C(=O)Nc2cccc(Cl)c2Cl)cc1,102% (inactive)
20,Cc1nc(N=C(N)N)nc2c(C)cccc12,110% (inactive)
21,COc1nc(N=C(N)N)nc2c(C)cccc12,109% (inactive)
22,Cc1ccc(S(=O)(=O)Nc2nc3ccccc3nc2N2CCc3ccccc3C2)cc1,107% (inactive)
23,O=[N+]([O-])c1ccc(N2CCN(S(=O)(=O)c3ccc4ccccc4c3)CC2)cc1NCc1ccco1,105% (inactive)
24,C=CCCC(=O)Nc1nc(C)c(-c2csc(Nc3ccc(Cl)cc3)n2)s1,107% (inactive)
25,COc1cc(OC)cc(C(=O)N[C@H](C(=O)Nc2nc3ccccc3[nH]2)C(C)C)c1,138% (active)
26,O=C(O)CSCc1nc2ccccc2s1,112% (inactive)
27,C/C(=N\c1nc2ccccc2n1C)c1cc(Cl)ccc1O,99.6% (inactive)
